Results as given in PubChem BioAssay AID1159580 (chemical genetic matrix, 2015).
Out of some 5,500 compounds screened, about 2,000 (36%) were called active. Inconclusive results (about 18%) are left out. No stated cut-off is given here; in the data, active means normalized growth mostly below about 0.91 (no sharp cut-off); inconclusive means no clear call, values can overlap the other calls; inactive means mostly above about 0.92. Some of the results follow.

Assay: chemical genetic growth profiling, strain panel (AID 1159580);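 further: tested at 20 µM; growth read once vehicle control cultures reached saturation at 30 °C; 1 = growth at the plate median or of vehicle wells; lower values mean less growth of the strain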
Settings: S. cerevisiae deletion strains, growth OD

Measured: normalized growth

C/C=C(/C)C(=O)O[C@@H]1Cc2c(ccc3ccc(=O)oc23)OC1(C)C
inactive: locus YBR021W, strain FUR4, hits give low values 1.08 | locus YBR229C, strain ROT2, hits give low values 0.984 | locus YCL029C, strain bik1, hits give low values 1.01 | locus YDL035C, strain GPR1, hits give low values 0.974 | locus YDL074C, strain BRE1, hits give low values 0.976 | locus YDL101C, strain DUN1, hits give low values 1.01 | locus YDL134C, strain PPH21, hits give low values 0.947 | locus YDL185W, strain tfp1, hits give low values 1.01 | locus YDL192W, strain arf1, hits give low values 0.977 | locus YDR101C, strain arx1, hits give low values 1.03 | locus YDR150W, strain NUM1, hits give low values 0.934 | locus YDR162C, strain NBP2, hits give low values 0.927 | locus YDR318W, strain mcm21, hits give low values 0.962 | locus YDR388W, hits give low values 0.996 | locus YDR502C, strain sam2, hits give low values 1.03 | locus YEL061C, strain CIN8, hits give low values 0.95 | locus YER110C, hits give low values 1 | locus YER155C, strain BEM2, hits give low values 1 | locus YER167W, strain BCK2, hits give low values 0.978 | locus YGL078C, strain dbp3, hits give low values 0.991 | locus YGL086W, strain mad1, hits give low values 1.02 | locus YGL248W, strain PDE1, hits give low values 0.966 | locus YGR078C, strain PAC10, hits give low values 0.987 | locus YGR135W, strain pre9, hits give low values 0.97 | locus YGR252W, strain gcn5, hits give low values 1.05 | locus YHR030C, strain SLT2, hits give low values 0.992 | locus YHR079C, strain IRE1 (second series), hits give low values 0.987 | locus YHR094C, strain hxt1, hits give low values 0.989 | locus YHR129C, strain ARP1, hits give low values 0.973 | locus YHR200W, strain rpn10, hits give low values 1.01 | locus YIL066C, strain RNR3, hits give low values 0.979 | locus YIL073C, strain SPO22, hits give low values 0.96 | locus YIL125W, strain kgd1, hits give low values 1 | locus YIR030C, strain dcg1, hits give low values 0.989 | locus YJL095W, strain BCK1, hits give low values 0.937 | locus YJL134W, strain LCB3, hits give low values 0.985 | locus YJL168C, strain set2, hits give low values 1 | locus YJL187C, strain SWE1 (second series), hits give low values 0.984 | locus YJR043C, strain POL32, hits give low values 1.01 | locus YJR075W, strain HOC1, hits give low values 0.99 | locus YKL009W, strain mrt4, hits give low values 0.987 | locus YKL068W, hits give low values 0.983 | locus YKL085W, strain MDH1 (second series), hits give low values 0.978 | locus YKL085W, strain MDH1, hits give low values 0.978 | locus YKL190W, strain CNB1, hits give low values 0.935 | locus YKR001C, strain vps1, hits give low values 0.998 | locus YLR039C, strain RIC1, hits give low values 0.792 | locus YLR058C, strain SHM2, hits give low values 0.97 | locus YLR102C, strain apc9, hits give low values 0.99 | locus YLR262C, strain YPT6, hits give low values 0.761 | locus YLR268W, strain sec22, hits give low values 1 | locus YLR330W, strain CHS5, hits give low values 0.989 | locus YLR342W, strain FKS1 (second series), hits give low values 0.987 | locus YLR371W, strain rom2, hits give low values 1 | locus YLR418C, strain cdc73, hits give low values 1.06 | locus YML016C, strain PPZ1, hits give low values 0.987 | locus YML032C, strain rad52, hits give low values 0.969 | locus YML124C, strain tub3, hits give low values 0.982 | locus YMR078C, strain ctf18, hits give low values 0.985 | locus YMR223W, strain ubp8, hits give low values 0.974 | locus YMR307W, strain GAS1, hits give low values 0.716 | locus YNL067W, strain RPL9B, hits give low values 0.951 | locus YNL153C, strain GIM3, hits give low values 0.996 | locus YNL233W, strain BNI4, hits give low values 1 | locus YNL250W, strain rad50, hits give low values 0.981 | locus YNL271C, strain bni1, hits give low values 0.989 | locus YNL298W, strain CLA4, hits give low values 0.984 | locus YNL307C, strain MCK1, hits give low values 1 | locus YNR052C, strain pop2, hits give low values 0.915 | locus YOL012C, strain htz1 0.999 | locus YOL147C, strain pex11, hits give low values 0.99 | locus YOR061W, strain CKA2, hits give low values 0.974 | locus YOR069W, strain VPS5, hits give low values 0.975 | locus YOR136W, strain idh2, hits give low values 1.03 | locus YOR144C, strain elg1, hits give low values 0.992 | locus YOR184W, strain ser1, hits give low values 0.932 | locus YOR316C, strain cot1, hits give low values 0.987 | locus YPL241C, strain CIN2, hits give low values 0.953 | locus YPR119W, strain clb2, hits give low values 0.976 | locus YPR141C, strain kar3, hits give low values 0.981 | locus YPR163C, strain tif3, hits give low values 0.987 | locus YPR167C, strain met16, hits give low values 0.98 | strain wtn01, hits give low values 1.04
